Reference: ChEMBL document CHEMBL3988442, “University of Dundee, Small-Polar-MMV Screening Library” (2021)
The campaign covered roughly 66,000 compounds. About 960 (1.5%) showed an effect of 50% or more. The sample holds strong results, similar compounds and a random draw of the others, so the mix is not that of the screen.

System: Trypanosoma brucei
Assay: Trypanosoma brucei 72 hour study
Assay type: functional, organism-based
Parameters: scale not given: in the data most compounds retested in dose-response had high values

## Cc1ccc(CN2CCC3(CC2)CC(c2cccnc2)C(=O)N3C)o1.O=C(O)C(F)(F)F.O=C(O)C(F)(F)F (configuration not stated)
30.3 µM, […]
  Percent Effect: -49.66%

## O=C(O)C(F)(F)F.O=C(c1cscn1)N1CC[C@@H]2[C@@H]1CCN2CC1CCOC1 (some centres not stated)
30.3 µM, […]
  Percent Effect: -46.23%

## CCOC(=O)C1(CCOC)CCCN(Cc2nccn2CC)C1 (configuration not stated)
30.3 µM, […]
  Percent Effect: -20.23%

## Cn1ncc2c1CCCC2NCc1cccnc1 (configuration not stated)
30 µM, 30.03 µM
  Percent Effect: -8.249%

## Cc1ccc(CNC2CCCc3c2cnn3Cc2ccccc2)s1.Cl (configuration not stated)
30.3 µM, […]
  Percent Effect: 15.28%

## CCS(=O)(=O)N1CCCC(Cc2cnccn2)C1 (configuration not stated)
30.3 µM, […]
  Percent Effect: -26.51%

## COCCN1CCC(CNC(=O)Nc2ccc(-c3ccccc3)cc2)C1 (configuration not stated)
30.3 µM, […]
  Percent Effect: 100.6%

## Fc1ccc(CN2CCC3(CCCN(c4nncs4)C3)C2)cc1.O=C(O)C(F)(F)F (configuration not stated)
30.3 µM, […]
  Percent Effect: -195.3%

## Cc1nc(C)n(CC2CN(CC(=O)Nc3ccncc3)CCO2)n1 (configuration not stated)
30 µM, 30.03 µM
  Percent Effect: -4.979%

## Cc1cc(O)ccc1-c1cc(-c2cnn(C)c2C2CC2)c(C#N)c(N)n1
30.3 µM, […]
  Percent Effect: 53.81%

## Cc1cc(CCC(N)=O)cc(C2CCCN2Cc2cnc(C)nc2)n1 (configuration not stated)
30.3 µM, […]
  Percent Effect: -5.889%

## Cc1cc(C)c(CNC(=O)NCc2ccc(F)c(C)c2)c(=O)[nH]1
30.3 µM, […]
  Percent Effect: -14.44%

## Nc1ccc(C(=O)N2CCC(Oc3cccc(C(F)(F)F)c3)CC2)cn1
30.3 µM, […]
  Percent Effect: 54.87%

## CCNc1nc(-c2cccnc2)c(-c2ccnc(NS(C)(=O)=O)n2)s1
30.3 µM, […]
  Percent Effect: 1.048%

## CCO[C@H]1CO[C@@]2(CCCN(S(=O)(=O)c3cccnc3)C2)C1.O=C(O)C(F)(F)F
30 µM, 30.03 µM
  Percent Effect: 23.98%

## COc1ccc(Cl)cc1C(C(=O)O)N1CCSCC1 (configuration not stated)
30.3 µM, […]
  Percent Effect: -71.2%

## O=C(N[C@H]1CC[C@@]2(CCC(=O)N2CC2CC2)CC1)c1cnccn1
30.3 µM, […]
  Percent Effect: -8.587%

## CC(C)Nc1cc(-c2c[nH]nc2C2CCN(C(=O)C3CCC3)C2)ccn1 (configuration not stated)
30.3 µM, […]
  Percent Effect: 100.4%

## CCCN1CCCC(O)(c2nc(C)c(COc3ccccc3)s2)CC1 (configuration not stated)
30.3 µM, […]
  Percent Effect: 37.82%

## Cc1ccccc1-c1cc(NC(=O)NC2CCC(O)CC2)n(CCO)n1 (configuration not stated)
30.3 µM, […]
  Percent Effect: -152.8%

## Cc1cc(N2CCN(C(=O)[C@@H]3C[C@@H]4C=C[C@H]3C4)CC2)nc2ccccc12
30.3 µM, […]
  Percent Effect: 18.47%

## Cn1nc(CN2CCC(c3ccncc3)CC2)c2c(Cl)cccc21
30.3 µM, […]
  Percent Effect: 31.87%

## O=C(c1cc(=O)n(-c2ccccc2)[nH]1)N1CCOC(C(F)(F)F)C1 (configuration not stated)
30 µM, 30.03 µM
  Percent Effect: 25.14%

## O=C(CN1CCCC(c2ccn[nH]2)C1)Nc1nc2c(s1)CCC2 (configuration not stated)
30.3 µM, […]
  Percent Effect: 99.68%

## Cc1cc(C2CCCN(CCNS(=O)(=O)c3ccccc3)C2)n[nH]1 (configuration not stated)
30.3 µM, […]
  Percent Effect: 50.6%
10 mM, 10 mM as filed; unlikely as a test dose
  Percent Effect: -10.85%

## O=C(CN1CCCC(c2ccn[nH]2)C1)Nc1nncs1 (configuration not stated)
30.3 µM, […]
  Percent Effect: 7.116%

## O=C(CN1CCCC(c2ccn[nH]2)C1)Nc1nc2c(s1)CCCC2 (configuration not stated)
30.3 µM, […]
  Percent Effect: 99.87%

## Cc1cc(C2CCCN(CCCS(=O)(=O)c3ccccc3)C2)n[nH]1 (configuration not stated)
30 µM, 30.03 µM
  Percent Effect: -28.48%

## Cc1cc(C2CCCN(CC(=O)N3CCc4ccccc43)C2)n[nH]1 (configuration not stated)
30 µM, 30.03 µM
  Percent Effect: -0.2301%

## Cc1cc(C2CCCN(CCS(=O)(=O)c3ccccc3)C2)n[nH]1 (configuration not stated)
30.3 µM, […]
  Percent Effect: -11.09%
10 mM, 10 mM as filed; unlikely as a test dose
  Percent Effect: -44.58%

## O=C(CN1CCCC(c2ccn[nH]2)C1)N1CCCc2ccccc21 (configuration not stated)
30 µM, 30.03 µM
  Percent Effect: -60.51%

## Cc1nnc(NC(=O)CN2CCCC(c3ccn[nH]3)C2)s1 (configuration not stated)
30.3 µM, […]
  Percent Effect: -16.15%

## O=C(O)c1cccc(CN2CCCC(c3ccn[nH]3)C2)c1 (configuration not stated)
30.3 µM, […]
  Percent Effect: -0.7278%

## Cc1cc(C2CCCN(CC(=O)Nc3nc4c(s3)CCC4)C2)n[nH]1 (configuration not stated)
30.3 µM, […]
  Percent Effect: 99.45%

## Cc1cc(C2CCCN(CC(=O)N3CCCc4ccccc43)C2)n[nH]1 (configuration not stated)
30 µM, 30.03 µM
  Percent Effect: 1.182%

## CC(C)N1CCC2(CCNCC2)C1=O.Cl
30.3 µM, […]
  Percent Effect: -13.71%

## Cc1cccc(CN2C(=O)CCC23CCN(c2ncc(F)cn2)CC3)n1.O=C(O)C(F)(F)F
30.3 µM, […]
  Percent Effect: 6.517%

## O=C(Nc1cnccn1)[C@H]1CO[C@H]2CCN(c3ncc(F)cn3)C[C@H]2C1.O=C(O)C(F)(F)F
30.3 µM, […]
  Percent Effect: -3.537%

## Cc1cccc(CN2C(=O)CCC23CCN(c2ccccn2)CC3)n1.O=C(O)C(F)(F)F.O=C(O)C(F)(F)F
30.3 µM, […]
  Percent Effect: -36.28%

## COc1ccccc1C(=O)NCCC(=O)Nc1c(C)nn(C)c1C
30 µM, 30.03 µM
  Percent Effect: -36.41%

## CCC(C)C(=O)Nc1ccc2oc(=O)n(CCN(C)C)c2c1 (configuration not stated)
30 µM, 30.03 µM
  Percent Effect: -15.08%

## Cc1cn2c(n1)C(CNCc1ccc(C)s1)CCC2 (configuration not stated)
30.3 µM, […]
  Percent Effect: -3.779%

## Cc1cn2c(n1)C(CNCC1=Cc3cc(Cl)ccc3OC1)CCC2 (configuration not stated)
30.3 µM, […]
  Percent Effect: 99.66%

## Cc1cn2c(n1)C(CNCC1=Cc3ccccc3OC1)CCC2 (configuration not stated)
30.3 µM, […]
  Percent Effect: 49.61%

## O=C(Cc1cccc(F)c1)N1CCc2ncnc(NC3CCC3)c2CC1
30.3 µM, […]
  Percent Effect: -72.72%

## CN(C)C(=O)N1CCC2(CC1)CCN(c1ncccn1)C2.O=C(O)C(F)(F)F
30.3 µM, […]
  Percent Effect: -41.17%

## Cc1ccsc1-c1nnc(C2CCN(Cc3ccc(F)cc3)CC2)o1
30.3 µM, […]
  Percent Effect: 56.66%

## Cc1ncsc1-c1nnc(C2CCN(Cc3ccc(Cl)cc3)CC2)o1
30.3 µM, […]
  Percent Effect: 0.5336%

## Cc1ncsc1-c1nnc(C2CCN(Cc3ccc(F)cc3)CC2)o1
30.3 µM, […]
  Percent Effect: -21.24%

## CN(C)C(=O)COCc1cncc2c1CCN(C1CCOCC1)C2.O=C(O)C(F)(F)F.O=C(O)C(F)(F)F
30.3 µM, […]
  Percent Effect: -55.36%
